Inconclusive results are not listed. Active and inactive are the calls of the source. Calls come from the whole dose curve; as a rule, active = well fitted inhibition curve with a large enough effect; inconclusive = small, poorly fitted or top-dose-only effect; inactive = flat fitted curve, though single readings scatter.
What was measured:
Experiment in all cases: Cytotoxic Profiling of Annotated Libraries Using Quantitative High-Throughput Screening (AID 1296008); note: nearly all actives have a fitted effect of over 60% in size
Settings in all cases: Five cell lines viability, CellTiter-Glo ATP luminescence, 48-72 h; max response: active compounds read low
CRL-7250 = normal cell line; tested on: CRL-7250
In short: (§1)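 Cytotoxicity was measured as CellTiter-Glo ATP luminescence, read after 10 min at room temperature. Compound treatment of the cells lasted 48 or 72 hr at 37 degrees Celsius in a qHTS format.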

HEK293 = tested on: HEK293
In short: as §1

HaCat = tested on: HaCat
In short: as §1

KB-3-1 = tested on: KB-3-1
In short: as §1

NIH3T3 = tested on: NIH3T3
In short: as §1

Measured: max response
% is set by controls: 0 for no effect and ±100 for the full control effect.

C=C1CCC2(C(=O)OC3OC(CO)C(O)C(O)C3O)CCC3(C)C(=CCC4C5(C)CCC(OC6OC(CO)C(OC7OC(C)C(O)C(O)C7O)C(OC7OCC(O)C(O)C7O)C6O)C(C)(C)C5CCC43C)C2C1 (stereo not given)
inactive: CRL-7250 4.25% | HEK293 -4.7% | HaCat | KB-3-1 3.47% | NIH3T3 -2.38%

COC(=O)[C@]1(Cc2ccc(O)c(CC=C(C)C)c2)OC(=O)C(O)=C1c1ccc(O)cc1
inactive: CRL-7250 1.22% | HEK293 3.25% | HaCat | KB-3-1 | NIH3T3 0.954%

CC1(C)Oc2ncnc(N)c2N=C1c1ccc(C2CCC(CC(=O)O)CC2)cc1 (stereo not given)
inactive: CRL-7250 3.48% | HEK293 0.549% | HaCat | KB-3-1 | NIH3T3 0.325%

CC[C@@H](Nc1c(Nc2cccc(C(=O)N(C)C)c2O)c(=O)c1=O)c1ccc(C)o1
inactive: CRL-7250 | HEK293 0.867% | HaCat -4.91% | KB-3-1 | NIH3T3

C=C1C(OC(C)=O)C(=O)C2C(C)(C)C(O)CCC2(C)C1CC(OC(C)=O)/C(C)=C/COC(C)=O (stereo not given)
inactive: CRL-7250 -6.92% | HEK293 -10.7% | HaCat | KB-3-1 5.46% | NIH3T3 -4.73%

Source: PubChem BioAssay (NCATS)
